# Results from PubChem BioAssay (NCATS).
# Results filed as inconclusive are left out. A call without a number means that no potency is given here. Activity calls are given as the source filed them. Calls come from the whole dose curve; as a rule, active = well fitted curve in the direction sought with a large enough effect; inconclusive = small, poorly fitted or top-dose-only effect, or another doubt; inactive = no such curve, though single readings can be large; an effect the other way counts as inactive or inconclusive.
# System: not listed separately
# Test: Primary qHTS for inhibitors of La Crosse Virus (LACV) - induced cell death in SH-SY5Y cells (AID 1508616); note: potency is the fitted concentration of half-maximal effect
# Conditions: SH-SY5Y LACV cytopathicity rescue, ATP luminescence, 6 d; series mostly up to 9.63 µM
# How it was run: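 Luminescent ATP readout (ATPLite 1step, 5 min room temperature) measured rescue from LACV-induced death after 6 days of infection at 0.01 MOI; normalized to infected DMSO wells and uninfected DMSO wells.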
row,Compound,Potency
1,Nc1ccc(CCN2CCN(c3cccc(C(F)(F)F)c3)CC2)cc1,inactive
2,O=C(O)c1cc[c]([Hg][Cl])cc1,inactive
3,c1ccc2c(N3CCNCC3)cccc2c1,inactive
4,N#C/C(=C/c1ccc(O)c(O)c1)C(N)=S,inactive
5,Cc1c2ccncc2c(C)c2c1[nH]c1ccccc12,1.58 µM (active)

# Target: Calcium and integrin-binding protein 1 (Homo sapiens) (UniProt Q99828)
# Sequence (Q99828 whole entry, looked up): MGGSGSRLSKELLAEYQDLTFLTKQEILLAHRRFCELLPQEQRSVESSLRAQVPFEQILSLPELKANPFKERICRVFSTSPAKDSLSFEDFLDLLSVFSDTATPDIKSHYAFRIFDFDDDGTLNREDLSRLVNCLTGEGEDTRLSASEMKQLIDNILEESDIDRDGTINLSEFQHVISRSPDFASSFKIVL
# Test: Validation qHTS for Identification of Calcium Integrin Binding protein 1 (CIB1) Competitor (AID 1508618); note: potency is the fitted concentration of half-maximal effect
# Conditions: CIB1-GST / FITC-alphaIIb peptide fluorescence polarization; series mostly up to 114 µM
# How it was run: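 Fluorescence polarization with 1 uM CIB1-GST and 100 nM FITC-alphaIIb peptide in HEPES pH 7.4, NaCl, 5 mM CaCl2, Tween20. Compounds at up to 114 uM final, preincubated with protein 15 min; read after 15 min more at RT.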
row,Compound,Potency
1,CCCn1c(=O)c2[nH]c(C3CCCC3)nc2n(CCCOC(=O)c2ccc(S(=O)(=O)F)cc2)c1=O,inactive
2,CC(C)NP(=O)(NC(C)C)OP(=O)(NC(C)C)NC(C)C,inactive
3,CC(N)c1cccc(Cl)c1Cl (centres undefined),inactive
4,CCCN1CCc2cccc3c2[C@H]1Cc1ccc(O)c(O)c1-3,inactive
5,OCc1cnc[nH]1,inactive
6,Oc1ccc2c3c1O[C@H]1c4oc5ccccc5c4C[C@@]4(O)C(C2)N(CC2CC2)CCC314 (some centres undefined),inactive
7,Clc1ccc(N2CC3CCC(C2)N3)nn1,inactive
8,CNc1ccc2oc(C[C@H]3O[C@@]4(CC[C@H]3C)O[C@H]([C@H](C)C(=O)c3ccc[nH]3)[C@H](C)C[C@H]4C)nc2c1C(=O)O,inactive
9,CC(N)Cc1c[nH]c2ccc(OCc3cccs3)cc12 (centres undefined),inactive
10,NCC(O)c1cc(O)c(O)cc1F (centres undefined),inactive
11,C[C@H](N)Cc1cccc(C(F)(F)F)c1,inactive
12,CCCN(CCC)C1CCc2cccc(O)c2C1 (centres undefined),inactive
13,CN1CC[C@@]2(C)c3cc(OC(=O)Nc4ccccc4)ccc3N(C)[C@@H]12,inactive
14,CN1C2CCC1CC(OC(c1ccccc1)c1ccccc1N)C2 (centres undefined),inactive
15,C[C@H]1C2Cc3ccc(O)cc3[C@@]1(C)CCN2CC1CC1,inactive
16,COc1ccc2c(c1)C13CCCCC1C(C2)N(C)CC3 (centres undefined),inactive
17,Cc1[nH]c2ccc(O)cc2c1CCN,inactive

row,Compound,Potency
1,C[C@H](N)CN1CCc2ccc(Br)cc21,inactive
2,N[C@@]1(C(=O)O)CC[C@@H](C(=O)O)C1,inactive
3,CN1CCC[C@@H]1Cc1c[nH]c2ccc(Nc3ncccc3[N+](=O)[O-])cc12,inactive
4,CCNC(=O)[C@H]1O[C@@H](n2cnc3c(N)ncnc32)[C@H](O)[C@@H]1O,inactive
5,C[C@@H]1O[C@@H](O[C@H]2C[C@@H](O)[C@]3(CO)[C@@H]4C(CC[C@]3(O)C2)[C@@]2(O)CC[C@H]([C@@H]3COC(=O)C3)[C@@]2(C)C[C@H]4O)[C@H](O)[C@H](O)[C@H]1O (some centres undefined),inactive
6,N#CCCN,inactive
7,CC12NC(Cc3ccccc31)c1ccccc12 (centres undefined),inactive
8,NC(Cc1cc(O)c(O)cc1O)C(=O)O (centres undefined),35.5 µM (active)
9,CC(C)(O)[C@@H]1C2OC(=O)[C@@H]1[C@]1(O)C[C@H]3O[C@]34C(=O)O[C@H]2[C@]14C (tested in a mixture with another compound),inactive
10,Nc1cc2c(ncn2CCOCP(=O)(O)O)c(=O)[nH]1,inactive
11,Nc1ccc(CCN2CCN(c3cccc(C(F)(F)F)c3)CC2)cc1,inactive
12,c1ccc2c(N3CCNCC3)cccc2c1,inactive
13,N#C/C(=C/c1ccc(O)c(O)c1)C(N)=S,inactive
14,O=c1ccc2[nH]cc(C3=CCNCC3)c2[nH]1,inactive
15,Cc1c2ccncc2c(C)c2c1[nH]c1ccccc12,inactive
16,CCn1cnc2c(Nc3cccc(Cl)c3)nc(N[C@@H]3CCCC[C@@H]3N)nc21,inactive

# System: not listed separately
# Test: Counterscreen qHTS for small molecule stabilizers of the endoplasmic reticulum resident proteome: GLuc-NoTag assay (AID 1508627);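 note: SH-SY5Y cells given compound then 100 nM thapsigargin to empty ER calcium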
# Conditions: Gaussia luciferase NoTag secretion counterscreen, luminescence, thapsigargin 100 nM for final 4 h; series mostly up to 76.4 µM
# How it was run: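 SH-SY5Y cells stably expressing constitutively secreted GLuc (no SERCaMP tag) were pre-incubated 5 h, treated with compound for 19 h, then 100 nM thapsigargin for 4 h at 37C; medium GLuc read by coelenterazine luminescence.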
row,Compound,outcome
1,CC(C)[C@@]1(NC(=O)[C@@H]2C[C@@H]3c4cccc5[nH]cc(c45)C[C@H]3N(C)C2)O[C@@]2(O)[C@@H]3CCCN3C(=O)[C@H](Cc3ccccc3)N2C1=O,inactive
2,Clc1ccc(N2CC3CCC(C2)N3)nn1,inactive
3,CN1CC[C@@]2(C)c3cc(OC(=O)Nc4ccccc4)ccc3N(C)[C@@H]12,inactive
4,CN1C2CCC1CC(OC(c1ccccc1)c1ccccc1N)C2 (centres undefined),inactive
5,COc1ccc2c(c1)C13CCCCC1C(C2)N(C)CC3 (centres undefined),inactive
6,C[C@H](N)CN1CCc2ccc(Br)cc21,inactive
7,Nc1ccc(CCN2CCN(c3cccc(C(F)(F)F)c3)CC2)cc1,inactive
8,O=C(O)c1cc[c]([Hg][Cl])cc1,inactive
9,c1ccc2c(N3CCNCC3)cccc2c1,inactive
10,N#C/C(=C/c1ccc(O)c(O)c1)C(N)=S,inactive

# System: not listed separately
# Test: Confirmatory qHTS for small molecule stabilizers of the endoplasmic reticulum resident proteome: Secreted ER Calcium Modulated Protein (SERCaMP) assay (AID 1508628); note: nearly all actives have a fitted effect of over 40% in size; note: potency is the fitted concentration of half-maximal effect
# Conditions: SERCaMP secreted luciferase ER calcium/proteostasis reporter; series mostly up to 76.3 µM
# How it was run: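 We seeded SH-SY5Y-GLuc-SERCaMP cells, added compounds (three concentrations in the primary run, eleven up to 76.6 uM in confirmation), incubated 16 h, depleted ER calcium with thapsigargin, and read luciferase 4 h later.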
row,Compound,Potency
1,CC(C)[C@@]1(NC(=O)[C@@H]2C[C@@H]3c4cccc5[nH]cc(c45)C[C@H]3N(C)C2)O[C@@]2(O)[C@@H]3CCCN3C(=O)[C@H](Cc3ccccc3)N2C1=O,25.1 µM (active)
2,NCC(O)c1cc(O)c(O)cc1F (centres undefined),inactive
3,CN1CC[C@@]2(C)c3cc(OC(=O)Nc4ccccc4)ccc3N(C)[C@@H]12,39.8 µM (active)
4,CN1C2CCC1CC(OC(c1ccccc1)c1ccccc1N)C2 (centres undefined),31.6 µM (active)
5,COc1ccc2c(c1)C13CCCCC1C(C2)N(C)CC3 (centres undefined),2 µM (active)
6,N#C/C(=C/c1ccc(O)c(O)c1)C(N)=S,10 µM (active)
